Experimental data as given in the supplement of paper PMC6411743.
± gives the standard deviation of the averaged measurements. Of roughly 6,500 targets only a part is listed; those with the largest changes were picked by preference.

Compound: Nc1ncnc2c1ncn2[C@@H]1O[C@H](COP(=O)(O)OP(=O)(O)OP(=O)(O)O)[C@@H](O)[C@H]1O [adenosine triphosphate]
Test: NP40-soluble protein abundance relative to vehicle (solubility fold change) (ratio); higher = more soluble protein in presence of ATP
In short: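 In three independent experiments, Jurkat crude lysate made by Dounce homogenisation was treated for 10 min at room temperature and then 3 min at 37 °C with eight concentrations ranging from 0.1 to 10 mM. It was then solubilised with 0.8% NP40 plus benzonase for 60 min at 4 °C and ultracentrifuged. The supernatant was TMT-labelled for LC-MS/MS, and each value is the fold change against the detergent-processed vehicle for the same replicate, using vsn-normalised intensities.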

Chain of UniProt Q6I9Y2 (Q6I9Y2 whole entry): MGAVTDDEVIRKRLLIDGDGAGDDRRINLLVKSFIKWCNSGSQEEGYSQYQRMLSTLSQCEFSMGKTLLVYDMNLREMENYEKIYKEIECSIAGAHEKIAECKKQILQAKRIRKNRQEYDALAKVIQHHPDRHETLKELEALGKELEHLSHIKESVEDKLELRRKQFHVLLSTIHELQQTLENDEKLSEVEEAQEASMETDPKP
Chain of UniProt Q8N6N3 (Q8N6N3 whole entry): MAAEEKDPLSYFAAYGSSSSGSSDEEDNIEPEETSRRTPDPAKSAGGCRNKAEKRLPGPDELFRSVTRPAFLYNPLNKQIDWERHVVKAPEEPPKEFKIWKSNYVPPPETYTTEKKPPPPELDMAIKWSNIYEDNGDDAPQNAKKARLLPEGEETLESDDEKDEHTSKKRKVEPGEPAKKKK
Chain of UniProt Q8N8D1 (Q8N8D1 whole entry): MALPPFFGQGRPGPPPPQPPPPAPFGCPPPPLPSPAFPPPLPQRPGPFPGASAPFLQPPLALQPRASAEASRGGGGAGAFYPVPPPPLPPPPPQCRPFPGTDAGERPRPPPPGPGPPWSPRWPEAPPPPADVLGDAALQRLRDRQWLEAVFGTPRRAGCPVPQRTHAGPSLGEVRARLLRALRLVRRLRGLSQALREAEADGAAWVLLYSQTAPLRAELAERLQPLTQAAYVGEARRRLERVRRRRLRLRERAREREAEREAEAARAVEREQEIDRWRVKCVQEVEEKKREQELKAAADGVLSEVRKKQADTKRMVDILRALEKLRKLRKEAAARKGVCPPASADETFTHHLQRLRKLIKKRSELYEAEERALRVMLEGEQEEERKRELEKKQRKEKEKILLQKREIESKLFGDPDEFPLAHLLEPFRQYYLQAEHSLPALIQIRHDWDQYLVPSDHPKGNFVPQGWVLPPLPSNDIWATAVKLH
Chain of UniProt Q66GS9 (Q66GS9 whole entry): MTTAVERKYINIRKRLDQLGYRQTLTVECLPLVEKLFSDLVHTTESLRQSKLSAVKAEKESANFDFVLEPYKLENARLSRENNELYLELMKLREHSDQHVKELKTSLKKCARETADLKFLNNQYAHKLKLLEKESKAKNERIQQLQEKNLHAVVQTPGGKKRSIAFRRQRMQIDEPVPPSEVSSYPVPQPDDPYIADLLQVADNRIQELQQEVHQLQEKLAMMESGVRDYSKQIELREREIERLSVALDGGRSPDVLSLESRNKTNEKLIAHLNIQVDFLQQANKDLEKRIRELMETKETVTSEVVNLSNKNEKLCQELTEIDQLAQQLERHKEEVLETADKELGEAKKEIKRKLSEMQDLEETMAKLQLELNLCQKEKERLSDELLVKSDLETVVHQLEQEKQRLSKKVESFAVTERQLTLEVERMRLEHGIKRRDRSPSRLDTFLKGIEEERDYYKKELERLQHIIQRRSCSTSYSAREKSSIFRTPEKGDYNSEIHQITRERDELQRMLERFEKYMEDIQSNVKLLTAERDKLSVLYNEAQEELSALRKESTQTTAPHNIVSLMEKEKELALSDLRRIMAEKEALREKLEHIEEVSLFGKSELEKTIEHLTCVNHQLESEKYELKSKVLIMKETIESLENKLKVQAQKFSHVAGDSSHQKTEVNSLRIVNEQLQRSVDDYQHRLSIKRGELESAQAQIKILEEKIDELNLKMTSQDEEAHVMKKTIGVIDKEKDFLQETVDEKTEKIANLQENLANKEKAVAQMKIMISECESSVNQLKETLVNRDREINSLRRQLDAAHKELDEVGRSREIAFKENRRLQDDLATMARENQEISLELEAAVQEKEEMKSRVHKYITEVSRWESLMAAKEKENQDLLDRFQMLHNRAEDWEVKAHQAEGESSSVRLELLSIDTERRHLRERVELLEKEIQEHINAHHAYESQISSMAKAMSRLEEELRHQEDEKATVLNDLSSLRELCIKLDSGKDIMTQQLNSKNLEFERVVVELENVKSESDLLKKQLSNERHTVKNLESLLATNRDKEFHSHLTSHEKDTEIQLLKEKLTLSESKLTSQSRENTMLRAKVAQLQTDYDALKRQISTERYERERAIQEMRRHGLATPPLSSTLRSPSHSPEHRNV
Chain of UniProt Q8NCA5 (Q8NCA5 whole entry): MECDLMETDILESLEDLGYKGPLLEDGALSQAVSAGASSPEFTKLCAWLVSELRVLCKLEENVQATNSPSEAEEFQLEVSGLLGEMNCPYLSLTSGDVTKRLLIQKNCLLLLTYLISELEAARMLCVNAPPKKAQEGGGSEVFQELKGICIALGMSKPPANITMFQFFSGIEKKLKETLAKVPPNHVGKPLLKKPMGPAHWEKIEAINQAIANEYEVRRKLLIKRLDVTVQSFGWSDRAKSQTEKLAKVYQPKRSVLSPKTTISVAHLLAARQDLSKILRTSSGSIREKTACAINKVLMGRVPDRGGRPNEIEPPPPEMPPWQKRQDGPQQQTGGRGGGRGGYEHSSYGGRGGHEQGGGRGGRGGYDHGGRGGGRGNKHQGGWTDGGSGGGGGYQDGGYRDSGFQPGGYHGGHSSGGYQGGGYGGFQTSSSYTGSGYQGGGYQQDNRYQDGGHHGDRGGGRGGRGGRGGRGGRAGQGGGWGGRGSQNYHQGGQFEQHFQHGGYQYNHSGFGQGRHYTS
Chain of UniProt Q8NC60 (Q8NC60 whole entry): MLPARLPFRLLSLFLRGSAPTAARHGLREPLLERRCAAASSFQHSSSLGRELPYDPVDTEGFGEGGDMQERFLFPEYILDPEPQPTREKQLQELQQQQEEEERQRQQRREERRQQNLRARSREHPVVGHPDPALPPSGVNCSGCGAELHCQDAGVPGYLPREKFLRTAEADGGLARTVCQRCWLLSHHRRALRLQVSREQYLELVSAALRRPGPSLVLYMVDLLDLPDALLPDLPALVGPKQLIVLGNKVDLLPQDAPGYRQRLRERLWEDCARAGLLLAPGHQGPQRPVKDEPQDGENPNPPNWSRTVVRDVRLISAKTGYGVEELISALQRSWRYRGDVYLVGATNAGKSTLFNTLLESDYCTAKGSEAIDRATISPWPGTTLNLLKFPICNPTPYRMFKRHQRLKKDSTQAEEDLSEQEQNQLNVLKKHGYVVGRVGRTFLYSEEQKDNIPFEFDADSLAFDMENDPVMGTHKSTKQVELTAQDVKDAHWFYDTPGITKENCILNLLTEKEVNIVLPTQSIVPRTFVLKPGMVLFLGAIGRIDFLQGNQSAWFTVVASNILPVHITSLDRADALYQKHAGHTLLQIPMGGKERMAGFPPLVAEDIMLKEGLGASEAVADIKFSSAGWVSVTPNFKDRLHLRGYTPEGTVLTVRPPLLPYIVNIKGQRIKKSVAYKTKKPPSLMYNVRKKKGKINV
Chain of UniProt Q86VR2 (Q86VR2 whole entry): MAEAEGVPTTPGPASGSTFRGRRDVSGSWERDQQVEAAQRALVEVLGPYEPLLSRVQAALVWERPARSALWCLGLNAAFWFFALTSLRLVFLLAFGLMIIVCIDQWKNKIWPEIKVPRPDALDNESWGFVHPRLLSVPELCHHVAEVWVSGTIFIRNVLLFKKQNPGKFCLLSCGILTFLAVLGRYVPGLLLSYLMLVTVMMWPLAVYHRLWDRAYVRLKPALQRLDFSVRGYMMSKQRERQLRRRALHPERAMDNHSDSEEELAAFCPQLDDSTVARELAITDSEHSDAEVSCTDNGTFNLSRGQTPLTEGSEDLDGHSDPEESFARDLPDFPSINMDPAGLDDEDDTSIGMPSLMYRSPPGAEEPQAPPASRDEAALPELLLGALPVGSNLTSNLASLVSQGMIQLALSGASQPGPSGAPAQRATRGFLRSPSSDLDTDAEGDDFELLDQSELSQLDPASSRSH
Chain of UniProt Q14061 (Q14061 whole entry): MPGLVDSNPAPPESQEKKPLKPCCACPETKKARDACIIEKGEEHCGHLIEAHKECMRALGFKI
Chain of UniProt Q8IUH5 (Q8IUH5 whole entry): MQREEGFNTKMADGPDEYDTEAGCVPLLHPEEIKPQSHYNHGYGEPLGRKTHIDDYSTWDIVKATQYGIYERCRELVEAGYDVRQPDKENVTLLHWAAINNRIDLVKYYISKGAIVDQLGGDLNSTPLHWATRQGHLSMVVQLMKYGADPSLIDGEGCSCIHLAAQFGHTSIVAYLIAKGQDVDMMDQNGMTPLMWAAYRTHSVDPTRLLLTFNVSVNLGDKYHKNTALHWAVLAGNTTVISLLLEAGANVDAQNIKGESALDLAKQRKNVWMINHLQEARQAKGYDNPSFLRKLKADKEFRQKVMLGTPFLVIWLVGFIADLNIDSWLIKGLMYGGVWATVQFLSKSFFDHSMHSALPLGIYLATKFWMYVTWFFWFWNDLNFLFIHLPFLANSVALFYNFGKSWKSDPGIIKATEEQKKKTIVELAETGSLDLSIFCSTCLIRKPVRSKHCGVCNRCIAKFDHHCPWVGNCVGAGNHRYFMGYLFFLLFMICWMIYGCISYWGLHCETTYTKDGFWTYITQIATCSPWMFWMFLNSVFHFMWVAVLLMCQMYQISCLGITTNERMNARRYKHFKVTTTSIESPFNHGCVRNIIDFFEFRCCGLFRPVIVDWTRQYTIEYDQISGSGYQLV
Chain of UniProt Q8NAF0 (Q8NAF0 whole entry): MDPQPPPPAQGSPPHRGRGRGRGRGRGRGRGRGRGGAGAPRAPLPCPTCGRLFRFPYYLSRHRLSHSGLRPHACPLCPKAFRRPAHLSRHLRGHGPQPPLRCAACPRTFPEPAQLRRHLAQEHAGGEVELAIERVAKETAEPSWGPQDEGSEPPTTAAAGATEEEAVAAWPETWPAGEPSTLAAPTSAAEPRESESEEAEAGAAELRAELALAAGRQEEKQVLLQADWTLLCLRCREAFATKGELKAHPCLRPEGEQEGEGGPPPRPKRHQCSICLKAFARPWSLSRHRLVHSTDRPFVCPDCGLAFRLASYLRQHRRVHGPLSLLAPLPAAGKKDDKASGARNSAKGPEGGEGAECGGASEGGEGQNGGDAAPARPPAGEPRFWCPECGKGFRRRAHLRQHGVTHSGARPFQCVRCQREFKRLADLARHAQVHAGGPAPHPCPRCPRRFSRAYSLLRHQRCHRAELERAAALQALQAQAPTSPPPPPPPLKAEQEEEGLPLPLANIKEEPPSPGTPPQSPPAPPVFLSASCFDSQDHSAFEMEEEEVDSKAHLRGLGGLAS

Target	NP40-soluble protein abundance (concentration: 1mM)	NP40-soluble protein abundance (concentration: 2mM)	NP40-soluble protein abundance (concentration: 4mM)	NP40-soluble protein abundance (concentration: 6mM)	NP40-soluble protein abundance (concentration: 8mM)	NP40-soluble protein abundance (concentration: 10mM)
THOC5 (UniProt Q13769)	1.53 ± 0.054	1.68 ± 0.11	2.01 ± 0.17	2.23 ± 0.28	2.52 ± 0.27	2.52 ± 0.29
UniProt Q86VR2	0.91 ± 0.084	0.941 ± 0.088	0.925 ± 0.11	0.869 ± 0.037	0.906 ± 0.064	0.943 ± 0.052
UniProt Q3KQU3|Q3KQU3-4	1.08 ± 0.1	1.03 ± 0.11	1.09 ± 0.13	1.13 ± 0.26	1.1 ± 0.16	1.14 ± 0.13
UniProt Q8TDY2|Q8TDY2-2	1.04 ± 0.056	1.02 ± 0.044	1.03 ± 0.038	1.04 ± 0.042	1.01 ± 0.041	1.04 ± 0.038
UniProt Q6NW34|Q6NW34-2	0.863 ± 0.078	0.831 ± 0.11	0.792 ± 0.15	0.892 ± 0.11	0.84 ± 0.14	0.785 ± 0.21
PDCD11 (UniProt Q14690)	1.09 ± 0.092	1.14 ± 0.056	1.29 ± 0.062	1.5 ± 0.13	1.75 ± 0.073	2.06 ± 0.15
UniProt Q8IY17|Q8IY17-3|Q8IY17-4|Q8IY17-2	1.05 ± 0.056	1.05 ± 0.033	1.028 ± 0.0096	1.01 ± 0.051	1.04 ± 0.04	1.06 ± 0.036
PCGF5 (UniProt Q86SE9)	0.922 ± 0.16	1.01 ± 0.056	0.981 ± 0.15	0.987 ± 0.087	0.954 ± 0.11	1.07 ± 0.037
ZDHHC17 (UniProt Q8IUH5)	1.08 ± 0.056	0.997 ± 0.021	1.11 ± 0.082	1.02 ± 0.058	1.09 ± 0.063	1.08 ± 0.033
UniProt Q53HC0|Q53HC0-2	0.993 ± 0.083	0.918 ± 0.031	0.939 ± 0.082	0.993 ± 0.21	0.966 ± 0.092	0.922 ± 0.084
CEP135 (UniProt Q66GS9)	0.983 ± 0.041	0.966 ± 0.026	0.964 ± 0.038	0.956 ± 0.036	0.972 ± 0.029	0.989 ± 0.047
UniProt Q6Y7W6|Q6Y7W6-4|Q6Y7W6-5	1.05 ± 0.076	1.08 ± 0.05	1.1 ± 0.051	1.18 ± 0.068	1.12 ± 0.029	1.16 ± 0.045
THOC7 (UniProt Q6I9Y2)	1.4 ± 0.11	1.5 ± 0.15	1.73 ± 0.19	1.95 ± 0.38	2.12 ± 0.2	2.03 ± 0.26
UniProt Q13409|Q13409-2|Q13409-3|Q13409-7|Q13409-5	0.957 ± 0.063	0.957 ± 0.037	0.953 ± 0.059	0.994 ± 0.18	0.975 ± 0.089	0.973 ± 0.074
ZNF579 (UniProt Q8NAF0)	0.954 ± 0.03	1.06 ± 0.12	0.945 ± 0.016	0.936 ± 0.073	0.901 ± 0.045	0.887 ± 0.1
UniProt Q7L4P6|Q7L4P6-2	0.995 ± 0.085	1.12 ± 0.2	1.23 ± 0.3	1.2 ± 0.21	1.02 ± 0.096	1.12 ± 0.14
UniProt Q8NCA5|Q8NCA5-2	1.01 ± 0.056	1.14 ± 0.15	1.18 ± 0.12	1.26 ± 0.14	1.41 ± 0.14	1.64 ± 0.23
UniProt Q8NC60	0.967 ± 0.17	0.876 ± 0.13	0.889 ± 0.13	0.876 ± 0.2	0.945 ± 0.15	0.942 ± 0.14
ERCC6L (UniProt Q2NKX8)	0.999 ± 0.024	0.986 ± 0.026	0.971 ± 0.024	0.999 ± 0.033	0.966 ± 0.0079	0.978 ± 0.017
DDX51 (UniProt Q8N8A6)	1.25 ± 0.021	1.38 ± 0.085	1.65 ± 0.15	1.9 ± 0.22	2.05 ± 0.18	2.29 ± 0.27
UniProt Q53GS7|Q53GS7-2	1.18 ± 0.079	1.19 ± 0.12	1.39 ± 0.24	1.54 ± 0.24	1.52 ± 0.2	1.71 ± 0.23
COX17 (UniProt Q14061)	0.938 ± 0.1	0.895 ± 0.074	0.92 ± 0.1	0.963 ± 0.033	0.859 ± 0.056	0.847 ± 0.023
UniProt Q7L590|Q7L590-2|Q5T670	1.01 ± 0.11	1.07 ± 0.059	1.13 ± 0.044	1.01 ± 0.057	1.11 ± 0.12	1.14 ± 0.12
PDCD7 (UniProt Q8N8D1)	1.22 ± 0.14	1.24 ± 0.058	1.48 ± 0.099	1.48 ± 0.024	1.49 ± 0.13	1.76 ± 0.16
UniProt Q8N6N3|Q8N6N3-2	0.865 ± 0.1	0.81 ± 0.041	0.869 ± 0.13	0.822 ± 0.051	0.779 ± 0.12	0.817 ± 0.063
